Data from PubChem BioAssay (EPA / NIEHS).
Inconclusive results are not listed. Calls of active or inactive are those of the source. The calls were made as follows: active = hit-call score of the fitted dose curve at least 0.9, where 1 is the maximum; inconclusive = response in the unintended direction; inactive = score below 0.9.

Tests used:
[1] = system: guinea pig Atrionatriuretic Peptide Receptor A (ANPA), gene 100135578; assay: NVS_GPCR_gANPA: NovaScreen (NVS) G Protein-Coupled Receptor Assay for guinea pig Atrionatriuretic Peptide Receptor A (ANPA) (AID 2283291)
In short: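 Radioligand binding to guinea pig cerebellar membranes was measured after 1 h by filter-based scintillation counting. Chemicals were tested in duplicate at 25 uM, with hits run in concentration-response to a maximum of 50 uM. Binding loss was fitted against DMSO.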

[2] = molecular target: human Vasopressin 1A Receptor (V1A), AVPR1A (gene 552) (UniProt P37288); assay: NVS_GPCR_hV1A: NovaScreen (NVS) G Protein-Coupled Receptor Assay for human Vasopressin 1A Receptor (V1A) (AID 2283284)
In short: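 Cell-free radioligand displacement on human platelet preparations, 1.5 h incubation, filter-based scintillation counting. Chemicals first tested in duplicate at 25 uM; actives then run in concentration-response up to 50 uM, loss of signal fitted against DMSO.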

[3] = molecular target: rat Serotonin, 5-Hydroxytryptamine Receptor 1 (5HT1), Non-Selective Binding, Htr1a (gene 24473) (UniProt P19327); assay: NVS_GPCR_r5HT1_NonSelective: NovaScreen (NVS) G Protein-Coupled Receptor Assay for rat Serotonin, 5-Hydroxytryptamine Receptor 1 (5HT1), Non-Selective Binding (AID 2283286)
In short: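 Rat cortical membranes, radioligand displacement, 1 h incubation, read by filter scintillation. Primary screen in duplicate at 25 uM. Hits (e.g. ≥30% inhibition) went to concentration-response up to 50 uM, fitted as loss of binding versus DMSO.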

[4] = molecular target: rat Serotonin, 5-Hydroxytryptamine Receptor (5HT), Non-Selective Binding, Htr1a (gene 24473) (UniProt P19327); assay: NVS_GPCR_r5HT_NonSelective: NovaScreen (NVS) G Protein-Coupled Receptor Assay for rat Serotonin, 5-Hydroxytryptamine Receptor (5HT), Non-Selective Binding (AID 2283295)
In short: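 Radioligand displacement on rat cortical membranes, 1 h incubation, filter-based scintillation counting. Primary duplicates at 25 uM, actives retested in concentration series; loss of signal fitted against DMSO as baseline.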

[5] = molecular target: Metabotropic glutamate receptor 1 (Rattus norvegicus) (UniProt P23385); assay: NVS_GPCR_rmMGluR1: NovaScreen (NVS) G Protein-Coupled Receptor Assay for rat Glutamate Metabotropic Receptor 1 (MGluR1) (AID 2283305)
In short: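 Rat cerebellum membrane preparation, radioligand displacement binding read by filter-based scintillation counting 1 hour after dosing. Initial duplicate single-point screen at 25 uM, then concentration-response up to 50 uM; loss of signal versus DMSO baseline scored.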

[6] = molecular target: mouse Cholecystokinin, CCK1 Receptor (CCKA), Cckar (gene 12425) (UniProt O08786); assay: NVS_GPCR_mCCKAPeripheral: NovaScreen (NVS) G Protein-Coupled Receptor Assay for mouse Cholecystokinin, CCK1 Receptor (CCKA) (AID 2283285)
In short: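 Radioligand competitive displacement on mouse pancreatic membranes, 2 h incubation; filter-based scintillation counting, loss of signal versus DMSO. Single-concentration screen at 25 uM in duplicate, actives retested in concentration-response up to 50 uM.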

[7] = system: rabbit Platelet Activating Factor Receptor (PAF), gene 100354046; assay: NVS_GPCR_rabPAF: NovaScreen (NVS) G Protein-Coupled Receptor Assay for rabbit Platelet Activating Factor Receptor (PAF) (AID 2283287)
In short: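 Rabbit platelet membrane preparation; radioligand displacement read by filter-based scintillation counting 1 h after dosing, loss of signal versus DMSO. Primary screen in duplicate at 25 uM, actives followed up in concentration series.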

Adra2b (gene 24174) = Adra2b (gene 24174) (UniProt P19328); assay: NVS_GPCR_rmAdra2B: NovaScreen (NVS) G Protein-Coupled Receptor Assay for hybird cells Adrenergic, Alpha 2B Receptor (Adra2B) (AID 2283306)
In short: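 Radioligand filter-binding assay on membrane proteins from neuroglioma/blastoma hybrid cells (rodent), 1 h after dosing; scintillation counting, loss of signal vs DMSO. Primary screen in duplicate at 25 uM, actives then run in concentration series.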

[8] = molecular target: rat Gamma-Aminobutyric Acid Type B Receptor (GABBR), Gabbr1 (gene 81657) (UniProt Q9Z0U4); assay: NVS_GPCR_rGABBR: NovaScreen (NVS) G Protein-Coupled Receptor Assay for rat Gamma-Aminobutyric Acid Type B Receptor (GABBR) (AID 2283301)
In short: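 Radioligand displacement on rat cortical membranes, 1 h, filter-based scintillation counting. Primary screen at 25 uM in duplicate; compounds passing threshold re-tested in concentration-response up to 50 uM; loss of binding fitted against DMSO.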

[9] = molecular target: rat Adrenergic, Alpha 1, Non-selective Receptor (Adra1), Adra1a (gene 29412) (UniProt P43140); assay: NVS_GPCR_rAdra1_NonSelective: NovaScreen (NVS) G Protein-Coupled Receptor Assay for rat Adrenergic, Alpha 1, Non-selective Receptor (Adra1) (AID 2283289)
In short: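 Rat forebrain membranes; radioligand displacement read by filter-based scintillation counting 1 h after dosing. Primary screen in duplicate at 25 uM; hits (e.g. ≥30% inhibition) rerun as concentration–response to 50 uM max. Fitted versus DMSO.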

[10] = molecular target: rat Adrenergic, Alpha 1A Receptor (Adra1A), Adra1a (gene 29412) (UniProt P43140); assay: NVS_GPCR_rAdra1A: NovaScreen (NVS) G Protein-Coupled Receptor Assay for rat Adrenergic, Alpha 1A Receptor (Adra1A) (AID 2283296)
In short: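 Rat cortical membranes pretreated with chlorethyl clonidine; competitive radioligand displacement, 1 h. Filter-based scintillation counting. Primary screen in duplicate at 25 uM, actives followed in concentration series.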

[11] = system: rat Adrenergic, Alpha 1B Receptor (Adra1B), gene 24173; assay: NVS_GPCR_rAdra1B: NovaScreen (NVS) G Protein-Coupled Receptor Assay for rat Adrenergic, Alpha 1B Receptor (Adra1B) (AID 2283297)
In short: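 Rat liver membranes, radioligand displacement with filter-based scintillation detection, 1 h incubation. Primary screen in duplicate at 25 uM; actives retested in concentration series; activity relative to DMSO.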

[12] = system: 5-hydroxytryptamine receptor 2C (pig); assay: NVS_GPCR_p5HT2C: NovaScreen (NVS) G Protein-Coupled Receptor Assay for pig Serotonin, 5-Hydroxytryptamine Receptor 2C (5HT2C) (AID 2283288)
In short: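 Pig choroid plexus membranes; radioligand competitive binding, filter-based scintillation counting, read 1 h after dosing. Primary screen in duplicate at 25 uM; actives then run as concentration series; loss of signal versus DMSO baseline.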

[13] = molecular target: guinea pig Bradykinin Receptor B2 (BK2), BDKRB2 (gene 100135486) (UniProt O70526); assay: NVS_GPCR_gBK2: NovaScreen (NVS) G Protein-Coupled Receptor Assay for guinea pig Bradykinin Receptor B2 (BK2) (AID 2283292)
In short: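 Radioligand displacement on guinea pig ileum membranes for 1 h, read by filter-based scintillation counting; loss of signal relative to DMSO. Compounds were screened in duplicate at 25 uM, and those passing the threshold were retested in concentration-response up to 50 uM.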

[14] = molecular target: mouse Cholecystokinin, CCK2 Receptor (CCKB), Cckbr (gene 12426) (UniProt P56481); assay: NVS_GPCR_mCKKBCentral: NovaScreen (NVS) G Protein-Coupled Receptor Assay for mouse Cholecystokinin, CCK2 Receptor (CCKB) (AID 2283293)
In short: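 Radioligand displacement binding on mouse forebrain membranes, 2 h exposure, filter-based scintillation counting. Primary screen in duplicate at 25 uM; actives (e.g. ≥30% inhibition) retested in concentration-response up to 50 uM; loss of binding signal relative to DMSO.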

[15] = molecular target: guinea pig Serotonin, 5-Hydroxytryptamine Receptor 4 (5HT4), HTR4 (gene 100135548) (UniProt O70528); assay: NVS_GPCR_g5HT4: NovaScreen (NVS) G Protein-Coupled Receptor Assay for guinea pig Serotonin, 5-Hydroxytryptamine Receptor 4 (5HT4) (AID 2283294)
In short: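 Guinea pig striatal membranes; radioligand competitive displacement, filtration and scintillation counting after 1 h. Primary screen in duplicate at 25 uM; actives then tested in concentration series; loss of binding signal fitted relative to DMSO.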

[16] = molecular target: rat Adrenergic Receptor, Beta (Adrb), Non-selective Binding, Adrb1 (gene 24925) (UniProt P18090); assay: NVS_GPCR_rAdrb_NonSelective: NovaScreen (NVS) G Protein-Coupled Receptor Assay for rat Adrenergic Receptor, Beta (Adrb), Non-selective Binding (AID 2283298)
In short: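 Non-selective beta-adrenergic radioligand binding in rat cortical membranes, 1 h incubation, filter-based scintillation read-out. Primary screen 25 uM in duplicate; hits retested in concentration-response up to 50 uM, DMSO baseline.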

[17] = molecular target: rat Adrenergic Receptor, Alpha 2 (Adra2), Non-selective Binding, Adra2a (gene 25083) (UniProt P22909); assay: NVS_GPCR_rAdra2_NonSelective: NovaScreen (NVS) G Protein-Coupled Receptor Assay for rat Adrenergic Receptor, Alpha 2 (Adra2), Non-selective Binding (AID 2283299)
In short: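 Rat cortical membranes, radioligand competitive displacement read by filter-based scintillation counting 1.25 hours after dosing. Primary screen in duplicate at 25 uM; actives followed up in concentration series.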

[18] = molecular target: rat Corticotropin Releasing Factor Receptor (CRF), Crhr1 (gene 58959) (UniProt P35353); assay: NVS_GPCR_rCRF: NovaScreen (NVS) G Protein-Coupled Receptor Assay for rat Corticotropin Releasing Factor Receptor (CRF) (AID 2283300)
In short: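 Rat cortical membranes used as receptor source in a radioligand competitive displacement binding assay; scintillation read 2 h after dosing. Primary screen run in duplicate at 25 uM; loss of signal versus DMSO baseline indicates binding.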

[19] = molecular target: rat Histamine Receptor (H3), Hrh3 (gene 85268) (UniProt Q9QYN8); assay: NVS_GPCR_rH3: NovaScreen (NVS) G Protein-Coupled Receptor Assay for rat Histamine Receptor (H3) (AID 2283303)
In short: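 Rat forebrain membranes incubated 1 h with compound; radioligand displacement measured by filter-based scintillation counting. Single-concentration duplicates at 25 µM, then concentration-response up to 50 µM, relative to DMSO.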

Sequence of Adra2b (gene 24174) (P19328 whole entry, looked up): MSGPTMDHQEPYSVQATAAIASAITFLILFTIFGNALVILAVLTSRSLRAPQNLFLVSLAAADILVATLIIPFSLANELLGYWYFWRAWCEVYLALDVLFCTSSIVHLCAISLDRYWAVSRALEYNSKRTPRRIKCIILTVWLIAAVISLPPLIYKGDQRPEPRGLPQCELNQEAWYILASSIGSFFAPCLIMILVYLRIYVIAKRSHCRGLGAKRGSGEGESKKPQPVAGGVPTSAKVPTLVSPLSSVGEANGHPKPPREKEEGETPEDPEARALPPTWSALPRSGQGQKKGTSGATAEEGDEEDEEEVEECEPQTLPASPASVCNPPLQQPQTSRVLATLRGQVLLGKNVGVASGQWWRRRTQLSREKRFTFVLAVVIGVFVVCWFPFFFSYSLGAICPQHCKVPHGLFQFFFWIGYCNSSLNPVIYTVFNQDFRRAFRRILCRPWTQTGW
Sequence of rat Histamine Receptor (H3), Hrh3 (gene 85268) (Q9QYN8 whole entry, looked up): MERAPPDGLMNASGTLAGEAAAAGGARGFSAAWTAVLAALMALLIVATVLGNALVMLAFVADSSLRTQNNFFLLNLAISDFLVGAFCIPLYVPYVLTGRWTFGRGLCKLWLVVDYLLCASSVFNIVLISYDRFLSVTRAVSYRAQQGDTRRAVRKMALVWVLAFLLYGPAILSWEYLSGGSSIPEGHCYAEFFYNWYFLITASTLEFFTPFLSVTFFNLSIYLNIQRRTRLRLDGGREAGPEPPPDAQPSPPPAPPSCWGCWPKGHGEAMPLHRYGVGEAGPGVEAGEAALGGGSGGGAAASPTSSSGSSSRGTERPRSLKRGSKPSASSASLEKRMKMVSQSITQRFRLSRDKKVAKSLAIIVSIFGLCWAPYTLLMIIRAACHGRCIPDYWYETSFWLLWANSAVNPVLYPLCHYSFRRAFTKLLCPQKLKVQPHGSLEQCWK
Sequence of rat Serotonin, 5-Hydroxytryptamine Receptor 1 (5HT1), Non-Selective Binding, Htr1a (gene 24473) (P19327 whole entry, looked up): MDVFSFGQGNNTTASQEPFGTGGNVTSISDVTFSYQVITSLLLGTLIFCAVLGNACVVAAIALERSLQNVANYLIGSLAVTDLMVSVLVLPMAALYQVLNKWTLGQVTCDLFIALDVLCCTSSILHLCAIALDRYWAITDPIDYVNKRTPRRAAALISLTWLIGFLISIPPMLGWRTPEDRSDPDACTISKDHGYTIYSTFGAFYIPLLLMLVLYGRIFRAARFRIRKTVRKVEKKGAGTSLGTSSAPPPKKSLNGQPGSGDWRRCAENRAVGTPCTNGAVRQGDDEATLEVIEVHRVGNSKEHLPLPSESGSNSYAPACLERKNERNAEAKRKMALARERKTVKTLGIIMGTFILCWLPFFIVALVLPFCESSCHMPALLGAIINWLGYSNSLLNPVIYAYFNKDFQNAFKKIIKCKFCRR
Sequence of rat Serotonin, 5-Hydroxytryptamine Receptor (5HT), Non-Selective Binding, Htr1a (gene 24473) (P19327 whole entry, looked up): as above
Sequence of guinea pig Serotonin, 5-Hydroxytryptamine Receptor 4 (5HT4), HTR4 (gene 100135548) (O70528 whole entry, looked up): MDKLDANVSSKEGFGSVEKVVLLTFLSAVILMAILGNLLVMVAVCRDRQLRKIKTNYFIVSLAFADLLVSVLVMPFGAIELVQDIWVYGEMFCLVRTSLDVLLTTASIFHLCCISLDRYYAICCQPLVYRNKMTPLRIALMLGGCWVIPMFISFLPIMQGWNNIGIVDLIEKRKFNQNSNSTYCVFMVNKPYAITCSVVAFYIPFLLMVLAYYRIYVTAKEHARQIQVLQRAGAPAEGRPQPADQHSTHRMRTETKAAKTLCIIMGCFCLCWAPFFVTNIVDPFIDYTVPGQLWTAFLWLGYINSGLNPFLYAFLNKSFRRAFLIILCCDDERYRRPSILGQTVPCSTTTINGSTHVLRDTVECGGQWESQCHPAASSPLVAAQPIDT
Sequence of human Vasopressin 1A Receptor (V1A), AVPR1A (gene 552) (P37288 whole entry, looked up): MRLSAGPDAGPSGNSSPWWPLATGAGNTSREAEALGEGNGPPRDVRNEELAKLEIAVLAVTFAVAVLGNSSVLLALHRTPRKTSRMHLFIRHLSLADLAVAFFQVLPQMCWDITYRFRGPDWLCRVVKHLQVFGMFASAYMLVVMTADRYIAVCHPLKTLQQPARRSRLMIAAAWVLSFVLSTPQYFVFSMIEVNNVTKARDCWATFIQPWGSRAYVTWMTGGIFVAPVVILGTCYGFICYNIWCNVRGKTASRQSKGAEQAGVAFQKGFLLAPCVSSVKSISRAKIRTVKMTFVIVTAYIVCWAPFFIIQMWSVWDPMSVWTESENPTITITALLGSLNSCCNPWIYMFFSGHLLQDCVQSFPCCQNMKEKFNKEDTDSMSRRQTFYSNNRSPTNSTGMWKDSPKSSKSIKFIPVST
Sequence of mouse Cholecystokinin, CCK1 Receptor (CCKA), Cckar (gene 12425) (O08786 whole entry, looked up): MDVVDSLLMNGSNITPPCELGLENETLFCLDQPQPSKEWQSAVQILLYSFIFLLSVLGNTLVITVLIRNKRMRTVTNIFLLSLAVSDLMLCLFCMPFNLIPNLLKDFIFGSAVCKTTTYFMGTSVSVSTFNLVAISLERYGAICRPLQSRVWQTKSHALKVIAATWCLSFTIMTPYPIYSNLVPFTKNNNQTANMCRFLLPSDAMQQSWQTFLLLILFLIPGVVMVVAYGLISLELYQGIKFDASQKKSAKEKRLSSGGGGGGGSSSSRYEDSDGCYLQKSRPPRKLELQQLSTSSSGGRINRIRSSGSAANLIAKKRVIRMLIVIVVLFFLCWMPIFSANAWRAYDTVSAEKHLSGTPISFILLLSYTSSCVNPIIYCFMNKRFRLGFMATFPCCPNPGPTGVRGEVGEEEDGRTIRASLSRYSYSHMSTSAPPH
Sequence of rat Adrenergic, Alpha 1, Non-selective Receptor (Adra1), Adra1a (gene 29412) (P43140 whole entry, looked up): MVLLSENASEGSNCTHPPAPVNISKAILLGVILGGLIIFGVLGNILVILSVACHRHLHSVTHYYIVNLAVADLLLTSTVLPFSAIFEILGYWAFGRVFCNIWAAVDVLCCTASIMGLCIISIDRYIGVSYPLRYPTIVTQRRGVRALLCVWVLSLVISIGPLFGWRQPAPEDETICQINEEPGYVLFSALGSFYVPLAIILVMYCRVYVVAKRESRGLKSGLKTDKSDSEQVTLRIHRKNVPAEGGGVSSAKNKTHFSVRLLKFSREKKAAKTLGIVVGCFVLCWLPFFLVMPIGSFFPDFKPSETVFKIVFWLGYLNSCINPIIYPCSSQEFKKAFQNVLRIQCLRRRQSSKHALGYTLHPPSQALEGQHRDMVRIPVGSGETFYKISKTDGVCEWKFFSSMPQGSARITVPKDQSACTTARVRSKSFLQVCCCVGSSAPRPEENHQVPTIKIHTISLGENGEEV
Sequence of Metabotropic glutamate receptor 1 (Rattus norvegicus) (P23385 whole entry, looked up): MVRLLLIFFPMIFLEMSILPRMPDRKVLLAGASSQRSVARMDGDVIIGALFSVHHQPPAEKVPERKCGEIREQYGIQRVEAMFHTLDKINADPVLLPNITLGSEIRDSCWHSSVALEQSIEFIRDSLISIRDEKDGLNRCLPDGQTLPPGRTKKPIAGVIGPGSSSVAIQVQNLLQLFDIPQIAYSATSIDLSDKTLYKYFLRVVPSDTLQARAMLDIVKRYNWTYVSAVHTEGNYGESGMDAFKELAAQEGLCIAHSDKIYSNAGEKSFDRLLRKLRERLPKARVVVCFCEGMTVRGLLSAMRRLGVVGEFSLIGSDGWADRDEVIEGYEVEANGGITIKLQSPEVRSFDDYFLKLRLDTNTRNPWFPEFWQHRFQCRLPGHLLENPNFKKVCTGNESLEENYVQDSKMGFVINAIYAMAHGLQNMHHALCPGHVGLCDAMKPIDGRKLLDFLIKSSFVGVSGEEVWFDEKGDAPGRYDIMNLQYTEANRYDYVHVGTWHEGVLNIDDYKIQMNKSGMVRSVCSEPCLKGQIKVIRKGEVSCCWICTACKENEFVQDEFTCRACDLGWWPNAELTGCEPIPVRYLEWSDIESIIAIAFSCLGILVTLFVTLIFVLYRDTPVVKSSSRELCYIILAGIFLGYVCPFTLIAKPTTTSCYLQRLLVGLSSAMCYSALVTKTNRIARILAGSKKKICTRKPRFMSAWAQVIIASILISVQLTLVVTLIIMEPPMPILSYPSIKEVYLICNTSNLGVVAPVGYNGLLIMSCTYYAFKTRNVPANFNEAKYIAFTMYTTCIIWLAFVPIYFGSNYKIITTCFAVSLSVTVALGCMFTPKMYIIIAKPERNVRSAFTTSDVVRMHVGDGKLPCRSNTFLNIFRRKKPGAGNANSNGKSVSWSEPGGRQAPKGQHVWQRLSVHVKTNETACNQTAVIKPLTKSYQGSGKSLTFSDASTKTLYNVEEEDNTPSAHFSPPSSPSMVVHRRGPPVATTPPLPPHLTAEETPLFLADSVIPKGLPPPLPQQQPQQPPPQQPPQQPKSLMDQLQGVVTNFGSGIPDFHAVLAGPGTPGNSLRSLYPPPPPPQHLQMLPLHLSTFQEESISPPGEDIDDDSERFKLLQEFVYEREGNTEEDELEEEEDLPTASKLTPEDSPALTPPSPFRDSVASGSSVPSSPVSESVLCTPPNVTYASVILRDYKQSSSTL

Q: `COc1cc(C=O)cc2c1[C@H](COC(N)=O)[C@]1(OC(C)=O)ON2C[C@H]2[C@@H]1N2C(C)=O` was tested. Which outcome [1] did it give?
A: inactive

Q: `CCNS(=O)(=O)C(F)(F)C(F)(F)C(F)(F)C(F)(F)C(F)(F)C(F)(F)C(F)(F)C(F)(F)F` was tested. Which outcome [1] did it give?
A: inactive

Q: How did the outcome [2] turn out when `O=[N+]([O-])C(Br)(CO)CO` was run?
A: inactive

Q: And the AC50 [3]?
A: 32.8 µM (active)

Q: What about the outcome [4] of the same compound?
A: inactive

Q: What about the AC50 [5] of the same compound?
A: 40.5 µM (active)

Q: How did the outcome [4] turn out when `OCCCl` was run?
A: inactive

Q: Which results are given for `CC(C)(C)C(O)(CCc1ccc(Cl)cc1)Cn1cncn1` (configuration not stated)?
A: outcome [6]: inactive; AC50 [7]: 16.7 µM (active); outcome (Adra2b (gene 24174)): inactive

Q: With `C[N+](C)(C)CC1CO1` (configuration not stated) as the compound, how does the outcome [8] read?
A: inactive

Q: What does the source list for `O=C(N[C@H](c1ccccc1)[C@@H]1CN2CCC1CC2)c1c(Cl)ccc(C(F)(F)F)c1Cl`?
A: outcome [3]: inactive; AC50 [9]: 23.6 µM (active); AC50 [4]: 37.5 µM (active); AC50 [10]: 18.1 µM (active); AC50 [11]: 14.9 µM (active)

Q: With `COC(=O)Nc1nc2ccccc2[nH]1` as the compound, how does the outcome [12] read?
A: inactive

Q: With `CCCSC(=O)N(CCC)CCC` as the compound, how does the outcome [13] read?
A: inactive

Q: For `CC(O)CCO` (configuration not stated), which outcome [2] is on record?
A: inactive

Q: How did the outcome [6] turn out when `CCCCCOC(=O)c1ccccc1C(=O)OCCCCC` was run?
A: inactive

Q: What about the outcome [14] of the same compound?
A: inactive

Q: What about the outcome [15] of the same compound?
A: inactive

Q: Which AC50 [2] does the source give for `CCC[CH2][Sn]([Cl])([CH2]CCC)[CH2]CCC` here?
A: 7.85 µM (active)

Q: And the AC50 [6]?
A: 0.228 µM (active)

Q: What about the AC50 [3] of the same compound?
A: 17.2 µM (active)

Q: What about the AC50 [7] of the same compound?
A: 5.79 µM (active)

Q: And the AC50 [9]?
A: 8.26 µM (active)

Q: And the AC50 [13]?
A: 10.6 µM (active)

Q: And the AC50 [14]?
A: 2.25 µM (active)

Q: And the AC50 [15]?
A: 3 µM (active)

Q: What about the AC50 [4] of the same compound?
A: 12 µM (active)

Q: And the AC50 [10]?
A: 11.3 µM (active)

Q: And the AC50 [11]?
A: 3.87 µM (active)

Q: What about the AC50 [16] of the same compound?
A: 25 µM (active)

Q: And the AC50 [17]?
A: 2.98 µM (active)

Q: What about the AC50 [18] of the same compound?
A: 3.75 µM (active)

Q: And the AC50 [19]?
A: 15.2 µM (active)

Q: And the AC50 [5]?
A: 2.5 µM (active)

Q: What about the outcome (Adra2b (gene 24174)) of the same compound?
A: inactive

Q: Which results are given for `Cc1cc(N=Nc2ccccc2C)ccc1N`?
A: outcome [6]: inactive; outcome [16]: inactive

Q: How did the outcome [19] turn out when `CC(C)(C)OOC(=O)c1ccccc1` was run?
A: inactive

Q: For `Cc1cccc(N)c1N`, which AC50 [12] is on record?
A: 16.8 µM (active)

Q: With `O=C(Oc1ccc(Br)cc1)N1CCN2CCC1CC2` as the compound, how does the outcome [9] read?
A: inactive

Q: What about the AC50 [15] of the same compound?
A: 14.8 µM (active)

Q: And the AC50 [19]?
A: 0.851 µM (active)

Q: And the outcome (Adra2b (gene 24174))?
A: inactive
